From PubChem BioAssay
The sample as a whole holds a higher share of hits than the screen did.
CD40 NFkB inh: CD40 pathway inhibition in BL2 cells. inhibition, % at 10 µM. BL2 NF-kB luciferase reporter, CD40L-induced, 4 h. AID 1053188. actives 0.94% (n = 83,000);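 active = mean inhibition of at least 50% with a set share of replicates also reaching that level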;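 note: 0% = neutral control wells and 100% = IKK inhibitor VII at 50 µM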
* marks the source's active call; other numbers are inactive results; [ ] = another dose, or the depositor's remark.

SMILES	CD40 NFkB inh
C[C@@H]1CN([C@H](C)CO)C(=O)Cc2cc(NS(=O)(=O)c3ccc(F)cc3)ccc2O[C@H]1CN(C)Cc1ccncc1	5[25 µM]
O=C(C1CCOCC1)N1CC(=O)N2[C@H](CO)[C@@H](c3ccc(C#CCc4ccccc4)cc3)[C@H]2C1	-6[25 µM]
O=C1c2cccc3c([N+](=O)[O-])ccc(c23)C(=O)N1Cc1cccnc1	84*
CCS(=O)(=O)Nc1ccc2c(c1)C(=O)N(C)[C@@H]1CC[C@@H](CC(=O)NC3CCCCC3)O[C@@H]1CO2	-7[25 µM]
C[C@@H]1CN([C@H](C)CO)C(=O)c2cc(NC(=O)CCC(F)(F)F)ccc2O[C@H]1CN(C)Cc1ccc(Oc2ccccc2)cc1	-4
N#C[C@@H]1[C@@H](c2ccc(C#Cc3ccccc3F)cc2)[C@H](CO)N1C(=O)C1CC1	-4[25 µM]
O=C(NC1CC1)c1cc2ccccc2o1	-4
CCOC(=O)C1CCN(C(=O)c2cccnc2)CC1	6
N#C[C@H]1[C@H](c2ccc(C#Cc3ccccc3F)cc2)[C@@H](CO)N1C(=O)C1CCCCC1	62*
COc1ccccc1C#Cc1ccc([C@@H]2[C@@H](C#N)N(C(=O)C3CCCCC3)[C@H]2CO)cc1	-1
Cc1cc(C)nc(NC(N)=NCCc2ccccc2)n1	16
c1ccc(-c2nnc3n2N=C(c2ccc4c(c2)OCO4)CS3)nc1	6
O=C(/C=C/c1ccccc1)CC(O)(c1ccccc1)C(F)(F)C(F)F (configuration not stated)	56*
COc1ccccc1-c1ccc([C@@H]2[C@@H](C#N)N(C(=O)c3cccnc3)[C@@H]2CO)cc1	23[25 µM]
CC(C)NC(=O)N1C[C@@H]2[C@H](c3ccccc31)[C@@H](CO)N2C(=O)Nc1ccccc1	1[25 µM]
COc1ccc(OCCOCCN2CCOCC2)cc1	17
N#C/C(=C(\N)Sc1ccc(N)cc1)c1ccccc1C(F)(F)F	-6[25 µM]
COc1ccc(-c2cc(C(=O)N3CCCC3)no2)cc1OC	-80
C=C1CC(COc2cc(=O)oc3ccccc23)(c2ccccc2)OC1=O (configuration not stated)	31
Cn1nc(C(=O)NNC(=O)c2ccc(Cl)cc2)ccc1=O	0
O=C(/C=C\Nc1ccccc1Br)c1ccc2c(c1)OCO2	57*
C[C@H]1CN([C@@H](C)CO)C(=O)c2cc(NC(=O)C3CCCCC3)ccc2O[C@H]1CN(C)Cc1ccc2c(c1)OCO2	-4[25 µM]
O=C(C[C@H]1C[C@@H]2c3cc(NS(=O)(=O)c4ccc(F)cc4)ccc3O[C@@H]2[C@H](CO)O1)NC1CCCC1	3
COc1ccc(S(=O)(=O)Nc2ccc3c(c2)C(=O)N([C@@H](C)CO)C[C@H](C)[C@H](CN(C)Cc2ccncc2)OCCCC[C@H](C)O3)cc1	3
CCC(=O)N1[C@@H]2c3ccc(C4=CCCC4)c(=O)n3C[C@@H]2[C@@H](CO)[C@@H]1C(=O)NC1CCCC1	6[25 µM]
SMILES	CD40 NFkB inh
Cc1ccc(-c2cnc3c(c2)C(=O)N([C@@H](C)CO)C[C@H](C)[C@H](CN(C)C(=O)CN(C)C)O3)cc1	-14[25 µM]
COc1cccc(NC(=O)C[C@@H]2CC[C@@H]3[C@H](COc4ccc(NC(=O)C5CCC5)cc4C(=O)N3C)O2)c1	16
C[C@H]1CN([C@@H](C)CO)C(=O)c2cc(C#CCc3ccccc3)cnc2O[C@H]1CN(C)C(=O)C1CCOCC1	0[25 µM]
CNC[C@H]1Oc2ccc(N(C)C)cc2C(=O)N([C@H](C)CO)C[C@H]1C	2[25 µM]
O=C(Nc1ccc2c(c1)[C@H]1C[C@H](CC(=O)N3CCc4ccccc4C3)O[C@@H](CO)[C@H]1O2)C1CCOCC1	-9[25 µM]
Cn1c(SSc2ccc(-c3cccnc3)n2C)ccc1-c1cccnc1	48*
O=C(COc1ccccc1)c1ccccc1	-9
COc1ccc(S(=O)(=O)N(C)C[C@H]2OCCCC[C@@H](C)Oc3ccc(NC(=O)Nc4ccc(F)cc4)cc3C(=O)N([C@H](C)CO)C[C@@H]2C)cc1	1
CO[C@@H]1CN(C)C(=O)c2cc(NC(C)=O)ccc2OC[C@@H](C)N(C(=O)Cc2ccccn2)C[C@H]1C	-10[25 µM]
CCN(C[C@@H]1[C@@H](c2ccccc2)[C@@H](CO)N1CC1CC1)C(=O)c1ccccc1F	0[25 µM]
N#C[C@@H]1[C@H](c2ccc(C#Cc3ccc(F)cc3)cc2)[C@@H](CO)N1C(=O)C1CCCC1	87*
C[C@@H]1C(=O)N[C@@H](c2ccccc2)CC=CC[C@H](C)Oc2ccccc2C(=O)N1C (mixture of isomers)	6[25 µM]
Cc1ccc(-n2ncc3c(N4CCN(c5ccccc5)CC4)ncnc32)c(C)c1	15
O=S(=O)(Nc1nc2ccccc2[nH]1)c1ccccc1	10
COc1ccc(NC(=O)Nc2ccc3c(c2)C(=O)N([C@@H](C)CO)C[C@H](C)[C@@H](CN(C)S(=O)(=O)c2ccc(OC)cc2)O3)cc1	-6
Cc1ccc(Cn2c(C)c3cnn(CC(=O)NC4CCCC4)c(=O)c3c2C)cc1	-11
Cc1cccc(-c2ccc([C@@H]3[C@@H](CO)N4CCCCN(S(=O)(=O)c5ccccc5F)C[C@H]34)cc2)c1	71*[25 µM]
N#Cc1ccc(-c2ccc(C3[C@@H]4CN(C(=O)C5CCCC5)C[C@H]3N4)cc2)cc1 (some centres not stated)	3
C[C@H](CO)N1C[C@H](C)[C@H](CN(C)S(=O)(=O)c2ccc([N+](=O)[O-])cc2)OCc2ccccc2-c2c(n(C)c3ccccc23)C1=O	63*[25 µM]
CO[C@H]1CN(C)C(=O)c2cc(NC(=O)C3CC3)ccc2OC[C@H](C)N(CC2CCCC2)C[C@H]1C	-4
O=S(=O)(c1ccccc1)N1[C@@H]2CNc3ccccc3[C@@H]2[C@@H]1CO	-14[25 µM]
CN1[C@@H]2c3ccc(-c4ccncc4)c(=O)n3C[C@H]1[C@H](CO)[C@H]2C(=O)N1CCC(Cc2ccccc2)CC1	-8[25 µM]
O=C(COc1ccc2c(c1)OCO2)Nc1ccc(Cl)cn1	-71
C[C@H](CO)N1C[C@H](C)[C@H](CN(C)S(=O)(=O)c2ccccc2)OCc2ccccc2-c2c(n(C)c3ccccc23)C1=O	6
C/C=C/c1ccc([C@H]2[C@@H](CO)N(C(=O)Cc3cccnc3)[C@@H]2CNC(C)=O)cc1	3
SMILES	CD40 NFkB inh
O=C(Cc1cccc([N+](=O)[O-])c1)Nc1ccccc1	-2
C[C@@H]1CN(C)C(=O)c2cc(N)ccc2O[C@@H]1CN(C)S(C)(=O)=O	-4
C[C@@H]1CN([C@H](C)CO)C(=O)c2ccccc2-c2ccccc2CO[C@H]1CN(C)S(=O)(=O)c1ccccc1F	-11
O=C(c1ccc2c(c1)OCO2)N1C[C@@H]2N[C@H](C1)C2c1ccc(/C=C/c2ccccc2)cc1 (some centres not stated)	14[25 µM]
O=C(NCCNc1ccnc2cc(Cl)ccc12)c1ccccc1F	37*
COc1ccccc1C(=O)Nc1ccc2c(c1)C(=O)N(C)[C@H]1CC[C@H](CC(=O)Nc3cccc(C(C)C)c3)O[C@@H]1CO2	57*[25 µM]
c1ccc(N=Nc2ccc(C3=NCCO3)cc2)cc1	14
C[C@H](CO)N1C[C@H](C)[C@@H](CN(C)Cc2cccc(F)c2)OCc2ccccc2-c2c(n(C)c3ccccc23)C1=O	20
N#C[C@H]1[C@@H](c2ccc(C#Cc3ccccc3F)cc2)[C@@H](CO)N1C(=O)C1CCCC1	15
CC(=O)Oc1ccccc1C(=O)C=Cc1cccc([N+](=O)[O-])c1	89*
CCOC(=O)Cn1cnc2c(sc3nc(C)cc(C)c32)c1=O	-75
COCc1cc(=O)[nH]c(Nc2nc3ccccc3o2)n1	17
CCS(=O)(=O)N1Cc2ccccc2CC1C(=O)Nc1nc2ccccc2s1 (configuration not stated)	61*
C[C@@H](O)C#Cc1ccc([C@@H]2[C@H](CO)N3CCCCN(S(=O)(=O)Cc4ccccc4)C[C@@H]23)cc1	-3[25 µM]
